Hits are enriched below; roughly 2.7% of the tested compounds scored in any of these assays.
ALOX12 inh: inhibitors of human 12S-lipoxygenase ALOX12. P18054. purified 12hLO, xylenol orange hydroperoxide absorbance. Potency, µM (series often up to 108 µM), for inactives: top-dose activity change, negative = inhibition, most hits filed as inhibitors. 580,000 tested, 1.1% active. AID 1671190; also: potency is read from the fitted curve at half-maximal effect; % is scaled to controls: 0 for no effect and ±100 for the full control effect
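Purified human 12hLO at 150 nM in 25 mM Hepes, 0.01% Triton X-100, pH 7.0, preincubated 15 min at room temperature with compound. Reaction started with 40 uM arachidonic acid, 30 min at room temperature. Hydroperoxide measured by Fe-xylenol orange, 573/405 nm absorbance ratio.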
Nrf2 block: blocks Nrf2 signaling | A549 ARE-Fluc reporter, luciferase luminescence, 18-24 h | Potency, µM (highest dose often 46 µM), inactives show at the top dose activity change, negative = inhibition, usual class: inhibitors | 360,000 tested, 2.1% active | AID 504444; also: potency is read from the fitted curve at half-maximal effect; % is scaled to controls: 0 for no effect and ±100 for the full control effect; nearly all actives have a fitted effect of over 60% in size
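Two sequential reads on A549 ARE_Fluc cells exposed to compound for 18-24 h: a CellTiter-Fluor fluorescence read for viability, then a luciferase luminescence read for Nrf2/ARE activity.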
A549 viability: A549 cytotoxicity, counter-screen for Nrf2 inhibitors. A549 ARE-Fluc cells, CellTiter-Fluor viability, 18-24 h. 390,000 tested, 0.16% active. AID 504648. Potency, µM (series often up to 46 µM), inactives show top-dose activity change, negative = cytotoxicity, actives largely listed as inhibitors; also: potency is read from the fitted curve at half-maximal effect; % is scaled to controls: 0 for no effect and ±100 for the full control effect
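A549 ARE_Fluc cells in 5% FBS OPTI-MEM were exposed to compounds in concentration-response for 18-24 h at 37 deg C. Viability was read by CellTiter-Fluor fluorescence (Ex 405/Em 525) after 30 min, before the luciferase read.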
Nrf2 activator: activators of Nrf2 (ARE) signaling. AREc32 ARE-luciferase reporter (MCF7-derived line), luminescence, 24 h. Potency, µM (doses to about 46.1 µM), inactives show top-dose activation, hits mostly activators. 410,000 tested, 0.31% active; also: potency is read from the fitted curve at half-maximal effect; % of control where 0% means no effect; nearly all actives have a fitted effect of over 65% in size
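ARE activation measured as luciferase luminescence (Steady-Glo, 30 min RT) in AREc32_Fluc cells after 24 hr compound exposure at 37 deg C, 5% CO2; cells seeded overnight at 1000/well in OPTI-MEM, 5% FBS.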
LDHA block: LDHA (human) enzyme inhibition; purified LDHA, NADH/diaphorase-resazurin fluorescence; hits give low values; 480,000 tested, 0.15% active; AID 1347041; P00338; activity change, % (values are at about 110 or 230 µM); in the data active = activity change below about -30%; inconclusive = mostly about -25% to -30%;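 also: plate controls were DMSO wells for no effect and wells without enzyme for full effect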
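Resorufin fluorescence (ex540/em590), read at 0 and 20 min after diaphorase/resazurin addition, reports the NADH left after a 5 min room-temperature reaction of 2 nM human LDH5 with 0.06 mM NADH and 0.2 mM pyruvate.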
ERG-DNA inh: inhibitors of human ERG Ets domain-DNA interaction; P11308; fluorescence polarization, His-ERG Ets domain / labelled DNA; Potency, µM (titrated, usually from 76.9 µM), for inactives: top-dose FP activity, negative = inhibition, actives largely listed as inhibitors; 370,000 tested, 0.028% active; AID 624246; active = well fitted inhibition curve with a large enough effect in the polarisation, with a control signal flat; inconclusive = small, poorly fitted or top-dose-only effect, or effect the other way, or a change in a side signal; inactive = no such curve, though single readings can be large or run the other way; the % refers to the polarisation;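 also: polarization taken with two DNA probes labelled with fluorescein and Texas red; potency is read from the fitted curve at half-maximal effect; % of control where 0% means no effect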
Target sequence (P11308 whole entry, looked up, the tested form may be a part): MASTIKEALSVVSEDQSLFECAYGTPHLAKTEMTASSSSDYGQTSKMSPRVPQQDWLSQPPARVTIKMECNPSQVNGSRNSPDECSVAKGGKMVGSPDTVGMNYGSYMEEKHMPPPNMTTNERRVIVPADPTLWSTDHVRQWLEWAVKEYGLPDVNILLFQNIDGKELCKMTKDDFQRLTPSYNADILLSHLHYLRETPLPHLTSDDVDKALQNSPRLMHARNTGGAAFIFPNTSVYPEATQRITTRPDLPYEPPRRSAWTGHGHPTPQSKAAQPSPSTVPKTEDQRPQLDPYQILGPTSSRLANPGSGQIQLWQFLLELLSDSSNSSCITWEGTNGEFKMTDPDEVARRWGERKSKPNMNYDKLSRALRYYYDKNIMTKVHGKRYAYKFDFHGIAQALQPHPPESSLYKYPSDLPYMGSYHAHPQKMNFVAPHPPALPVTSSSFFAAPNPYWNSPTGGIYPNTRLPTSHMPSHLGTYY
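His-tagged ERG Ets domain (1 uM in the protein solution; 300mM KCl, 50mM Tris-HCl, 1mM EDTA, 1mM DTT, pH 7.5) received compound, then a probe mix of 5 nM fluorescein-DNA and 100nM Texas-615-DNA. Fluorescence polarization was read for both dyes.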
Numbers without * were called inactive; ? = inconclusive; nt = no result shown; ! = not confirmed by another sample; [ ] = dose if it differs, or a comment. Unless noted, calls follow the shape of the dose curve; as a rule, active = well fitted curve in the direction sought with a large enough effect; inconclusive = small, poorly fitted or top-dose-only effect, or another doubt; inactive = no such curve, though single readings can be large; an effect the other way counts as inactive or inconclusive.

SMILES | ALOX12 inh | Nrf2 block | A549 viability | Nrf2 activator | LDHA block | ERG-DNA inh
CN(C)CCCNC(=O)c1cc2cc(F)ccc2[nH]1 | 25% | nt | nt | nt | 3 | nt
O=C(NC(=S)Nc1ccc(Cl)cn1)c1cccs1 | 27% | ? | 3% | 6.3µM* | -8 | -3%
CC(NC(=O)c1cc2ccccc2oc1=O)C(=O)NCc1ccccc1 (configuration not stated) | -28% | nt | nt | nt | 2 | nt
Cc1ccc2nc(C)c(C(=O)N3CCN(S(=O)(=O)c4cc(F)ccc4F)CC3)cc2c1 | -7% | nt | nt | nt | -1 | nt
NNS(=O)(=O)c1ccc2c(c1)Cc1cc(S(=O)(=O)NN)ccc1-2 | ? | 8% | 2% | 2% | -35* | -4%
Cc1cc(NC2CCCCC2)c2ccccc2n1 | ? | nt | nt | nt | -4 | nt
COc1cc(O)c(C(CCN2CCCC(C)C2)c2ccc3c(c2)OCO3)c(OC)c1 (configuration not stated) | -25% | 6% | -8% | 5% | 11 | -12%
Cc1ccc(S(=O)(=O)Nc2cccc3ncccc23)s1 | nt | 15µM* | ? | ? | 14 | 4%
O=C(NCC(=O)N1CCN(S(=O)(=O)c2ccc3c(c2)OCCO3)CC1)c1ccccc1Cl | ? | 12µM* | -3% | 4% | -14 | nt
Oc1ccc(-c2csc(Nc3ncccn3)n2)c(O)c1 | -11% | ? | -12% | 5% | 2 | 15%
COc1ccc(C(=O)NO)cc1 | ? | nt | nt | nt | -7 | nt
Cc1ccc(NC(=S)N/N=C2/CCCCc3ccccc32)cc1 | 32µM* | ? | 9% | 2% | -2 | 1%
CC(=O)c1cccc(-n2nnnc2SCC(=O)Nc2ccccc2N2CCCCC2)c1 | 0% | 23µM* | -15% | 3% | -3 | -3%
O=C(NC1CC2CCC(C1)N2Cc1nnnn1Cc1ccco1)NC12CC3CC(CC(C3)C1)C2 (configuration not stated) | 0% | 4.1µM* | -28% | 2% | 4 | 3%
CCOC(=O)C1=CCN(S(=O)(=O)c2ccc(C)cc2)C1c1ccccc1 (configuration not stated) | 3% | nt | nt | 5% | -2 | nt
COc1cc(/C=C2\SC(=S)N(NC(=O)c3ccccc3O)C2=O)ccc1O | -28% | 14% | ? | 5% | 4 | 132%
NC(=O)c1ccccc1N=Cc1ccc(O)cc1 | ? | nt | nt | nt | 5 | nt
CCCNC(=O)c1cc(-c2ccc(OC)cc2OC)nc2ccccc12 | 13µM* | nt | nt | nt | 3 | nt
Cc1cc2c(c(=O)n1CCN(C)C)C(c1ccc(Cl)cc1Cl)C(C#N)=C(N)O2 (configuration not stated) | 56µM* | nt | nt | nt | 15 | nt
O=C(c1ccco1)N1CC(Oc2ccccc2-c2nc(-c3ccccc3)no2)C1 | -3% | nt | nt | nt | nt | nt
CN1/C(=C\C(=S)NC(=O)c2ccccc2Cl)C(C)(C)c2ccccc21 | 25µM* | ? | 0% | 3% | -3 | 8%
Cc1ccnc(NC(=O)c2ccc(NC(=O)CC3SC(N4CCCC4)=NC3=O)cc2)c1 (configuration not stated) | -4% | ? | -1% | 0% | -9 | -8%
COCCn1c(-c2ccc(Br)cc2)csc1=Nc1cccnc1 | 132% | 18µM* | -15% | 3% | -5 | 5%
CCC(=O)OCCC(C)CCC=C(C)C (configuration not stated) | -5%[176 µM] | nt | nt | nt | nt | nt
CCN(CC)S(=O)(=O)c1ccc(-c2nc(C#N)c(NCc3ccc(F)cc3)o2)cc1 | 18% | nt | nt | nt | -5 | nt
SMILES | ALOX12 inh | Nrf2 block | A549 viability | Nrf2 activator | LDHA block | ERG-DNA inh
Nc1cc2nn(-c3ccccc3)nc2cc1Cl | 5.6µM* | ? | 1% | 16% | 5 | -4%
O=C1CSc2ccc(S(=O)(=O)Nc3cccc(Cl)c3Cl)cc2N1 | ? | nt | nt | nt | -4 | nt
COc1ccc(C(C)=O)cc1COc1ccc2ccc(=O)oc2c1 | -103% | nt | nt | nt | -2 | nt
COc1ccc(C2CC(=O)N3CN(Cc4ccccc4)CSC3=C2C#N)c(OC)c1 (configuration not stated) | 5.6µM* | nt | nt | nt | 55 | nt
COc1ccc(S(=O)(=O)CC(=O)c2cc3cc(Br)ccc3oc2=O)cc1 | 7.9µM* | -20% | -21% | 18% | 10 | 9%
O=C(NCc1ccc(C(=O)N2CCCCC2)cc1)c1cccc(C(F)(F)F)c1 | 3% | nt | nt | nt | 0 | nt
CC(C)(C)C(=O)Nc1ccc2c(c1)CCC2 | -13% | nt | nt | nt | -2 | nt
C[N+](C)(CCCCCCCCCC[N+](C)(C)C1CCCCC1)C1CCCCC1 | 16µM* | nt | nt | nt | 1 | nt
CCc1nc(NC(CC)CO)c(C#N)c2c1CCCC2 (configuration not stated) | 26% | nt | nt | nt | -34* | nt
C=CCN(c1ccccc1)S(=O)(=O)c1cccc(C(=O)N2CCCC2)c1 | -7% | 8% | -2% | 0% | 0 | 2%
CCn1c(CNC(=O)c2cc(OC)c(OC)c(OC)c2)cc2ccccc21 | 10% | 21µM* | 1% | 1% | -4 | 11%
Cc1cccc(N2CCN(c3nc4ccccc4nc3C(=O)OC(C)C)CC2)c1C | ? | nt | nt | nt | 5 | nt
Cc1cc(NC(=O)c2cncc(Br)c2)ccc1NC(=O)c1cc2ccccc2o1 | 492% | 13µM* | ? | 0% | -1 | -2%
O=C(Oc1c(Sc2ccc(Cl)cc2)c(=O)oc2ccccc12)c1ccccc1 | ? | nt | nt | nt | 4 | nt
COc1cccc(C2c3cc4c(cc3OC(N3CCOCC3)C2C)OCO4)c1O (configuration not stated) | 32µM* | 1% | -12% | 0% | -6 | nt
O=C(CN1CC(=O)Oc2ccccc21)OCC(=O)c1cccc(Br)c1 | nt | -3% | -7% | 13µM* | 3 | 3%
O=C(NCC(F)(F)F)c1ccc(CN(C(=O)/C=C/c2ccccc2)C2CC2)cc1 | 4% | nt | nt | nt | 1 | nt
O=C(Nc1cccc(-c2nnc(-c3ccccc3)o2)c1)c1ccc(Br)o1 | 6% | 23µM* | ? | 4% | 1 | nt
Cc1ccc([N+](=O)[O-])cc1-c1ccc(/C=N/NC(=O)CN2CCOCC2)o1 | 0% | -14% | 8% | 13µM* | 4 | 0%

Screening results: PubChem, National Center for Advancing Translational Sciences (NCATS)
